Reference: PubChem BioAssay (NCATS)
Results filed as inconclusive are left out. Unmarked numbers belong to inactive results. Calls of active or inactive are those of the source. The call rests on the fitted dose curve; in most records, active means well fitted inhibition curve with a large enough effect; inconclusive means small, poorly fitted or top-dose-only effect; inactive means no such curve, though single readings can be large or run the other way.

Experiment: qHTS to identify inhibitors of the type 1 interferon - major histocompatibility complex class I in skeletal muscle: primary screen against the NCATS Mechanism Interrogation Plate v5.0 (MIPE) Libary (AID 1347411); further: nearly all actives have a fitted effect of over 65% in size;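 on activity change, negative = inhibition: plate controls were vehicle for no effect and reference inhibitor for full effect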
Settings: iHSKM cells + IFN-b, HiBiT-tagged MHC-I luminescence, 24 h; series mostly up to 45.8 µM; activity change, negative = inhibition: at the top concentration
Summary of the method: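 Immortalized human myoblasts (C25cl48) with HiBit knocked into endogenous HLA-B*08:01 were stimulated with 4 ng/ml IFN-beta and given compounds in 11-point 1:3 titration from 46 uM. After 24 h at 37 C, lytic HiBiT luminescence was read.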
Potency means the concentration at half of the fitted maximal effect.

Row | SMILES | activity change, negative = inhibition | Potency
1 | CC(=O)Nc1ccc(OC[C@](C)(O)C(=O)Nc2ccc([N+](=O)[O-])c(C(F)(F)F)c2)cc1 | -4.39% | –
2 | CCc1c(C(=O)C(N)=O)c2c(OCC(=O)O)cccc2n1Cc1ccccc1 | 0.129% | –
3 | CC(C)[C@H]1C(=O)N[C@H](CO)Cc2c[nH]c3cccc(c23)N1C | 4.92% [at 15.5 µM] | –
4 | Clc1ccccc1C(c1ccccc1)(c1ccccc1)n1cccn1 | -21.7% | –
5 | Cc1ccccc1-n1c(Cn2ncc3c(N)ncnc32)nc2cccc(C)c2c1=O | 2.37% | –
6 | O=c1[nH]c2ccccc2n1C1CCN(Cc2ccc(-c3[nH]c4cc5ncnc5cc4nc3-c3ccccc3)cc2)CC1 | -6.52% | –
7 | O=C(O)CNC(=O)c1c(O)c2ccccc2n(Cc2ccccc2)c1=O | -19.4% | –
8 | CC1=C(O)C(=O)C=C2C1=CC=C1[C@@]2(C)CC[C@@]2(C)[C@@H]3C[C@](C)(C(=O)O)CC[C@]3(C)CC[C@]12C | – | 829 nM (active)
9 | CCN1C[C@]2(OC(=O)c3ccccc3NC(C)=O)CC[C@H](OC)[C@@]34[C@H]5CC6[C@@H](OC)C[C@](O)(C(C[C@@H]23)[C@@H]14)[C@@]5(O)[C@@H]6OC | 14.9% | –
10 | CN1[C@H]2CC(O)C[C@H]1[C@H]1O[C@H]12 (some centres not stated) | 22.5% | –
11 | C/C=C(/C)C(=O)O[C@H]1C(C)=C2[C@H]([C@@H]1OC(=O)CCCCCCC)[C@@](C)(OC(C)=O)C[C@H](OC(=O)CCC)[C@@]1(O)[C@H]2OC(=O)[C@@]1(C)O | – | 16.5 nM (active)
12 | CSCC[C@@H](NC(=O)[C@@H](Cc1ccccc1)NC(=O)CNC(=O)CNC(=O)[C@@H](N)Cc1ccc(O)cc1)C(=O)O | 13.8% | –
